USP17 block: inhibitors of human USP17 deubiquitinase. actives 6.5% (n = 47,000). inhibition, % at 50 µM. AID 1645855, 2021. purified USP17, Ub-rhodamine cleavage fluorescence, 3 h. Ubiquitin carboxyl-terminal hydrolase 17-like protein 5 (Homo sapiens), A8MUK1
Target sequence (A8MUK1 whole entry, looked up): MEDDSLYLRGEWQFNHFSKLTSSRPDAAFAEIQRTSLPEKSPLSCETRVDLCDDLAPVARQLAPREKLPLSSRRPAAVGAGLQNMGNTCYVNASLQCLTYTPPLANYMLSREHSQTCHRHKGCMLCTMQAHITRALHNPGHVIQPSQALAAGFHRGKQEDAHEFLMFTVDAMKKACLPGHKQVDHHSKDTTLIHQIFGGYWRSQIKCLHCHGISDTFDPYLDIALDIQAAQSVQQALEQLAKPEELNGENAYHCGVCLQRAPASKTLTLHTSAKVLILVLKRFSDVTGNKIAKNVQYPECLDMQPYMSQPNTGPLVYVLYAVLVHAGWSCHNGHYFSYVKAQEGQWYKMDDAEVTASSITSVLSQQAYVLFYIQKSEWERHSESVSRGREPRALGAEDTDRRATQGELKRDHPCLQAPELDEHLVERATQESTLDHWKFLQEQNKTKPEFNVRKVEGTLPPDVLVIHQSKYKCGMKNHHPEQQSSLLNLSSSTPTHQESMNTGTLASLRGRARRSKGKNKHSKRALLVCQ
USP8 inh: inhibitors of human USP8 deubiquitinase; Ubiquitin carboxyl-terminal hydrolase 8 (Homo sapiens), P40818; purified USP8, Ub-rhodamine cleavage fluorescence, 30 min; inhibition, % at 20 µM; actives 4.2% (n = 47,000); AID 1645853, 2021
USP10 inh: inhibitors of human USP10 deubiquitinase; purified USP10, Ub-rhodamine fluorescence, 60 min; actives 1.1% (n = 47,000); Ubiquitin carboxyl-terminal hydrolase 10 (Homo sapiens), Q14694; inhibition, % at 20 µM
USP30 inh: inhibitors of human USP30 deubiquitinase | actives 5.3% (n = 47,000) | inhibition, % at 25 µM | Ubiquitin carboxyl-terminal hydrolase 30 (Homo sapiens), Q70CQ3 | purified USP30, Ub-rhodamine cleavage fluorescence
USP28 block: inhibitors of human USP28 deubiquitinase | Ubiquitin carboxyl-terminal hydrolase 28 (Homo sapiens), Q96RU2 | inhibition, % at 25 µM | actives 3% (n = 47,000) | purified USP28, Ub-rhodamine cleavage fluorescence, 30 min | AID 1645857, 2021
Starred values were filed as active, the others as inactive; . = not tested or not shown. Compounds with a hit are over-represented: about 14% of the library has one in this group of screens. No stated cut-off is given here; in the data, active means inhibition above about 30%; inactive means the rest.

SMILES	USP17 block	USP8 inh	USP10 inh	USP30 inh	USP28 block
CC(C)C(=O)Nc1ccc(-n2cnc(C(=O)NC3CCCC3)c2)nc1	0.1	-9.0	1.7	5.0	-3.7
c1ccc(-c2noc(NC3CCCC3)n2)cc1	-4.7	-1.5	7.6	-3.7	4.2
O=C(c1ccco1)N(c1ccc(Oc2ccccc2)cc1)c1nc2ccccc2s1	44.6*	6.8	3.0	16.5	0.1
CC(CCc1ccccc1)NC(=O)COc1ccc(Cl)c(Cl)c1 (centres undefined)	24.6	16.6	12.9	27.3	31.1*
O=C(NCc1ccco1)c1cccnc1-c1nc2ccccc2s1	3.0	32.7*	-0.2	-12.6	12.6
COCCn1ccc2ccn(Cc3nc(-c4cccnc4)no3)c(=O)c21	26.2	55.6*	-4.3	-169.7	-19.9
COc1ccc(CCNC(=O)[C@H](C)NC(=O)c2cc3c([nH]c4ccccc43)c(C)n2)cc1	33.9*	-97.8	-5.5	-158.7	8.8
C(#CC(/C=C/c1ccccc1)c1ccnc2ncccc12)/C=C/c1ccccc1 (centres undefined)	-0.4	1.1	3.6	11.3	-0.6
COc1ccc(NC(=O)N2CCC3(CC2)Nc2ccccc2-n2cccc23)c(OC)c1	4.0	15.0	-4.2	3.2	11.0
O=C(Cn1cnc(-c2noc(-c3ccc(F)cc3)n2)c1)NC1CCCCC1	26.0	52.4*	10.9	28.7	10.9
CC(C)(C)OC(=O)N1Cc2ccccc2C[C@H]1C(=O)N1CCC(C(=O)N[C@H](CC(N)=O)C(=O)O)(c2ccccc2)CC1	22.2	50.2*	1.2	0.1	6.2
O=C(c1ccccc1)N1CC[C@@H]2CN(C(=O)c3ccccc3)[C@@H]2C1	.	0.0	-0.6	3.5	-6.9
O=C(CSc1nc2[nH]c(=O)cc(O)c2s1)C12CC3CC(CC(C3)C1)C2	-6.2	-5.3	-0.3	-110.5	-33.5
Cc1cccc(S(=O)(=O)Nc2ccc3c(c2)N(C)C(=O)C(C)(C)CO3)c1	6.5	12.5	0.0	2.7	7.4
Cc1onc(C(=O)NCc2ccc3c(c2)OCO3)c1CN1CCOCC1	-5.6	4.3	-1.2	-8.8	0.5
CN(C)Cc1ccc(C(=O)Nc2ccc(-c3nccs3)cc2)cc1	-22.2	-8.3	-2.4	0.1	88.5*
O=C(c1ccc2occc2c1)N1CCC(S(=O)(=O)c2ccc(-c3ccco3)cc2)CC1	52.6*	78.2*	32.9*	13.2	19.9
CC(Nc1ccc(Oc2ccccc2)cc1)C(=O)Nc1cccc(C#N)c1 (centres undefined)	36.9*	5.4	12.0	.	.
CC1(C)Cc2nc3oc4c(NCC5CCCO5)ncnc4c3cc2CO1 (centres undefined)	-10.6	-1.2	-1.2	-6.9	-6.4
Cc1cccc(NC(=O)c2ccc(N3CCCC3)nn2)n1	-3.5	-6.1	-2.4	5.4	11.0
Cc1ccc(C)c(S(=O)(=O)N2CCC3(CC2)NC(=O)c2ccccc2N3)c1	58.6*	20.0	-2.6	19.6	5.1
COc1ccc(CNC(=O)CSc2nc3nc(C)ccc3o2)cc1	52.1*	-32.6	7.6	11.2	13.0
COc1ccc(OC)c(NC(=O)c2cc(-c3ccc(C)c(C)c3O)n[nH]2)c1	25.9	9.0	4.0	2.8	18.1
O=S(=O)(Nc1ccc(Oc2ncnc3cc(Cl)ccc23)nc1)c1ccc(S(=O)(=O)c2ccccc2)s1	27.7	-15.1	45.4*	-183.2	-31.5
OCCOc1ccc(CN2CCc3nc4ccccc4n3CC2)cc1	9.1	-0.3	4.8	4.9	0.3
SMILES	USP17 block	USP8 inh	USP10 inh	USP30 inh	USP28 block
COc1cc2c(cc1OC)[C@H](C)N(CC1C(=O)O[C@@H]3C[C@@]4(C)CCC[C@H](C)C4=C[C@H]13)CC2 (some centres undefined)	-18.6	45.1*	-9.3	-236.3	-37.0
CCN1CCN(c2ccc(C(=O)OC)cc2NC(=O)/C=C/c2cc(Br)ccc2OC)CC1	4.1	14.1	2.4	-3.5	4.0
C#CCNC(=O)CC[C@H]1CNC(=O)[C@@H]2[C@@H](CCN2C2CCCCC2)N1C	-42.1	42.3*	2.6	32.0*	29.9
Cc1cccc(C(=O)Nc2cccc(SC(C(=O)Nc3ccc(O)c(C(=O)O)c3)c3ccccc3)c2)c1 (centres undefined)	29.4	87.9*	31.4*	6.1	51.9*
CC(C)=CCC/C(C)=C/CCC(C)(O)C1Cc2c(c3ccccc3[n+]([O-])c2C)O1 (centres undefined)	18.9	11.5	10.7	30.3*	6.9
COc1cc(NC(=O)c2ccc3c(c2)OCO3)ccc1-c1cc2ccccc2oc1=O	47.3*	69.3*	28.6	-18.9	43.2*
CCC(C(=O)N1CCc2cc(OC)c(OC)cc2C1COc1ccccc1OC)c1ccccc1 (centres undefined)	31.0*	58.9*	4.6	14.7	3.9
O=C(NCCC1=CCCCC1)C(Cc1ccccc1)NS(=O)(=O)c1cccc2cccnc12 (centres undefined)	-43.6	-84.9	-1.4	-130.5	-32.0
O=C(C1CCCCC1)N1CCC(c2ccnc(Nc3ccccn3)n2)C1 (centres undefined)	-2.9	-7.9	0.2	-0.3	-12.2
COc1noc(C2CCN(C(=O)c3ccc(C(=O)O)cc3)CC2)c1C	.	-31.2	0.0	-5.8	-2.2
CCOCC1CN(Cc2cccc(C#N)c2)Cc2ccnn2C1 (centres undefined)	-7.0	-60.7	1.2	19.7	8.7
Cc1ccc2[nH]c(=O)c(CN(Cc3cccnc3)C(=O)c3cccc(Cl)c3)cc2c1	9.0	12.1	0.5	50.6*	7.2
COc1ccc(-c2cc(C)no2)cc1S(=O)(=O)Nc1ccc(-c2ccno2)cc1	9.7	58.7*	3.9	28.5	1.6
Cc1nc(-c2cccc(NC(=O)c3cccc(F)c3)c2)cs1	-8.2	-4.5	7.3	-13.2	12.2
O=C(CN1C(=O)CCCc2cc(S(=O)(=O)N3CCCC3)ccc21)NC1CCCCC1	-3.2	-0.1	-0.5	-0.9	-0.7
COc1ccc(NC(=O)C2CCCN(S(=O)(=O)N3CCCCCC3)C2)cc1 (centres undefined)	51.4*	18.2	0.8	6.2	16.2
Cn1c(C(=O)NCCc2c[nH]c3ccccc23)cc2sccc21	10.6	-90.4	2.7	-0.5	38.6*
COc1ccc(NC(=O)CS(=O)(=O)c2[nH]c(-c3ccc(F)cc3)nc2-c2ccccc2)cc1Cl	27.4	-4.1	6.8	-7.8	13.8
COc1ccc(N2C(=O)c3ccccc3NC2(C)CCc2ccccc2)cc1 (centres undefined)	20.6	7.6	1.8	20.8	25.8
CCOC(=O)c1cc2c(ccn2C)n1CC(=O)N(Cc1ccc(OC)cc1)c1ccc(F)cc1	6.2	17.0	-10.5	-199.7	-21.3
Cn1nc(C(=O)N2CCCC3(COCCN(CC4CC4)C3)C2)c2ccccc21 (centres undefined)	-0.1	-16.7	-0.7	25.1	2.6
Cc1nnc(NCCO)c2c1nnn2Cc1ccccc1Cl	-5.9	1.9	-0.3	0.4	9.8
